Experimental findings from PubChem BioAssay (EPA / NIEHS) are described below.

By AC50 is commonly meant the concentration giving half of the maximal activity seen.

Records with an inconclusive call do not appear. Activity calls are given as the source filed them. Rule for the calls: active = hit-call score of the fitted dose curve at least 0.9, where 1 is the maximum; inconclusive = response in the unintended direction; inactive = score below 0.9.

Sequence of Cellular tumor antigen p53 (Homo sapiens) (P04637 whole entry, looked up): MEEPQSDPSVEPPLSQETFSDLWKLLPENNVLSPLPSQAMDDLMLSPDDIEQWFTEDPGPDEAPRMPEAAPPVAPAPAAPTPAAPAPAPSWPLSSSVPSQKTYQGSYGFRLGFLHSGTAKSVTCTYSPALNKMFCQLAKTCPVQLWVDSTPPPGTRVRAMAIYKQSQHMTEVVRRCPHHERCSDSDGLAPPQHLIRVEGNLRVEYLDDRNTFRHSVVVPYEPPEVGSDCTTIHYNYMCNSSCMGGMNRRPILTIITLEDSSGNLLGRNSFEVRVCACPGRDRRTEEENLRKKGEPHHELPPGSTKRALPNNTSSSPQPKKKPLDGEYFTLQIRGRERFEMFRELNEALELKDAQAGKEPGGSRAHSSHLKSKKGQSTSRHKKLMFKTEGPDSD

This test concerns the target Cellular tumor antigen p53 (Homo sapiens) (UniProt P04637). In words: TOX21_p53_BLA_p3_ratio: Tox21 HCT-116 p53 Agonism Beta-lactamase Assay, Ratio, Phase 3 (AID 2283596). Summed up: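 HCT116 p53-bla cells (4000/well) given compound in DMSO (217-fold dilution) after 5 h, incubated 16 h at 37C. CCF4-AM substrate 2 h at room temperature; 460/530 nm emission ratio, gain fitted against DMSO.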
As to `CCCCCCCCCCCCC(=O)O`, the outcome was inactive.
The same measure, in the same setting: in the case of `Cc1ccc(NC(=O)N(C)C)cc1NC(=O)N(C)C` it was “inactive”.
For `OC[C@@H](O)[C@@H](O)CO`, the result was inactive.
Turning to `NC(=O)CCCCC(N)=O`, the result was inactive.
In the case of `OCC(S)CS` (centres undefined), the AC50 was 35.7 µM (active).
As for `CC1CCCO1` (centres undefined), the result was inactive.
As for `C=CC1=C(C(=O)O)N2C(=O)[C@@H](NC(=O)/C(=N\O)c3csc(N)n3)[C@H]2SC1` (stereo in doubt), the result was inactive.
The same measure, in the same setting: in the case of `CC(=NO)C(C)=NO` it was “inactive”.
On to `CN(C)CCCN1c2ccccc2Sc2ccc(C(F)(F)F)cc21`, for which the AC50 is 11.1 µM (active).
With `O=C(O)CONC(=O)c1ccccc1`, the outcome was inactive.
On the same count and under the same terms, in the case of `C[C@H](CCC(=O)O)[C@H]1CC[C@H]2[C@@H]3[C@H](O)C[C@@H]4C[C@H](O)CC[C@]4(C)[C@H]3C[C@H](O)[C@]12C` it was “inactive”.
Regarding `CCc1ncnc2cc(OC)c(OC)cc12`, the result was inactive.
With `CC(C)n1nc(-c2cc3cc(O)ccc3[nH]2)c2c(N)ncnc21`, the result was inactive.
Regarding `CNCc1ccccc1`, the result was inactive.
For `CC(C)[N+](C)(C)CC(O)COc1cccc2ccccc12` (centres undefined), the result was inactive.
On the same count and under the same terms, in the case of `CC(=O)N1C[C@H](O)C[C@H]1C(=O)O` it was “inactive”.
Still for that read-out and setting: in the case of `NS(=O)(=O)c1cc(C2(O)NC(=O)c3ccccc32)ccc1Cl` (centres undefined) it was “inactive”.
On the same count and under the same terms, then `CC(C(=O)O)c1cccc(C(=O)c2ccccc2)c1` (centres undefined), with “inactive”; and `NCCOCCN`, with “inactive”; and `C=C1CC2C3CCC4=CC(=O)C=C[C@]4(C)[C@@]3(F)[C@@H](O)C[C@]2(C)[C@@]1(O)C(=O)COC(C)=O` (some centres undefined), with “inactive”.
Turning to `CCOC(=O)[C@H](CCc1ccccc1)N[C@@H](C)C(=O)N1[C@H](C(=O)O)C[C@H]2CCCC[C@@H]21`, the result was inactive.
As to `CC1CCCNC1` (centres undefined), the result was inactive.
On the same count and under the same terms, then `O=C(O)c1c(Cl)c(Cl)c(Cl)c(Cl)c1-c1c2cc(I)c(=O)c(I)c-2oc2c(I)c(O)c(I)cc12`, with “inactive”.
`CC(=O)C=Cc1ccco1`: the result was inactive.
In the case of `O=C(/C=C/c1cccc(F)c1)NC1CC1`, the outcome was inactive.
The same measure, in the same setting: then `CCOC(=O)[C@H](CCc1ccccc1)N[C@@H](C)C(=O)N1Cc2ccccc2C[C@H]1C(=O)O`, with “inactive”; and `CC(=O)O[C@H]1C[C@@H]2CC[C@@H]3[C@H](CC[C@@]4(C)[C@H]3C[C@H]([N+]3(C)CCCCC3)[C@@H]4OC(C)=O)[C@@]2(C)C[C@@H]1[N+]1(C)CCCCC1`, with “inactive”.
On to `Cc1c(C)c2c(c(C)c1OC(=O)CCC(=O)OCCO)CCC(C)(CCCC(C)CCCC(C)CCCC(C)C)O2` (centres undefined), for which the AC50 was 37.3 µM (active).
For `COc1ccc(OC)c(NC(=O)CC(C)=O)c1`, the result was inactive.
Take `CC1=C(/C=C/C(C)=C/C=C/C(C)=C/C=C/C=C(C)/C=C/C=C(C)/C=C/C2=C(C)C[C@@H](O)CC2(C)C)C(C)(C)C[C@H](O)C1`: the AC50 is 33.8 µM (active).
Consider `CC(=O)c1ccc2c(c1)N(CCCN1CCC(CCO)CC1)c1ccccc1S2`, for which the result was inactive.
The same measure, in the same setting: then `Brc1ccccc1-c1ccccc1`, with “inactive”.
With `CNc1cc(OC)c(C(=O)N[C@H]2CCN(Cc3ccccc3)[C@H]2C)cc1Cl`, the result was inactive.
For `O=C1c2c(O)ccc([N+](=O)[O-])c2C(=O)c2c([N+](=O)[O-])ccc(O)c21`, the half-maximal activity concentration (AC50) was 28.7 µM (active).
Consider `Cc1cc(CC(C)CC(C)(C)C)n(O)c(=O)c1` (centres undefined) (tested in a mixture with another compound), for which the result was inactive.
As for `CCN(CC)c1ccc(C(=C2C=CC(=[N+](CC)CC)C=C2)c2ccccc2)cc1`, the AC50 is 6.97 µM (active).
Turning to `CCN(CC)CCOc1ccc(C(O)(Cc2ccc(Cl)cc2)c2ccc(C)cc2)cc1` (centres undefined), the result was inactive.
The same measure, in the same setting: then `O=S(=O)(O)c1ccc2c(N=Nc3ccc(S(=O)(=O)O)c4ccccc34)c(O)c(S(=O)(=O)O)cc2c1`, with “inactive”.
Regarding `CC(C)(C)CC(C)(C)c1cc(Cc2cc(C(C)(C)CC(C)(C)C)cc(-n3nc4ccccc4n3)c2O)c(O)c(-n2nc3ccccc3n2)c1`, the result was inactive.
